Holding throughout (assay): DAPPL (digital affinity profiling via proximity ligation, sequencing); 10 mM Tris-HCl pH 7.5, 50 mM NaCl, 1 mM DTT, 4% glycerol, room temperature, 30 min; GST-TFs on glutathione beads, 16-mer random dsDNA library, 0.1% formaldehyde crosslink after washing; high values mean tight binding
One experiment addresses T1, FLI1 (Homo sapiens, UniProt Q01543 1-452).
T1 sequence: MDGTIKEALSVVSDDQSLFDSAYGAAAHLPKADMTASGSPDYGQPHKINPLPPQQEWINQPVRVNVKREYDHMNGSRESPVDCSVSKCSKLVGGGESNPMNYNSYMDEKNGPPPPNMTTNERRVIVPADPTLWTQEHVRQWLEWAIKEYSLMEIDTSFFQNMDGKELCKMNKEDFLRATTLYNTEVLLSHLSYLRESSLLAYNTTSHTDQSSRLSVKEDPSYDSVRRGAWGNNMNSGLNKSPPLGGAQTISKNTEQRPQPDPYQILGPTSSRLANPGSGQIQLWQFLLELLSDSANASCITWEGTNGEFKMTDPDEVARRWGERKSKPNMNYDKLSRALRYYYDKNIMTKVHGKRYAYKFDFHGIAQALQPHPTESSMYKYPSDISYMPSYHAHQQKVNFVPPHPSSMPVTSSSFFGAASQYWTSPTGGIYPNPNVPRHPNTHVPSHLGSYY
Particulars: protein: recombinant; tags: N-terminal GST; dsDNA, one strand shown. The method, boiled down:
(§1)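 Binding signal is given per hexamer as its read frequency for a factor divided by its frequency in the tag-only sample. GST-fused human transcription factors were expressed in yeast, captured on glutathione beads, barcoded with DNA and pooled with that sample, then incubated with 200 nmole of a 16-mer random double-stranded DNA library in Tris/NaCl/DTT/glycerol buffer for 30 min at room temperature. The pools were then washed, crosslinked, proximity-ligated, amplified by PCR and sequenced on an Illumina NextSeq500.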

The next experiment has as its target T2, ELK1 (Homo sapiens, UniProt P19419 1-428).
T2 sequence: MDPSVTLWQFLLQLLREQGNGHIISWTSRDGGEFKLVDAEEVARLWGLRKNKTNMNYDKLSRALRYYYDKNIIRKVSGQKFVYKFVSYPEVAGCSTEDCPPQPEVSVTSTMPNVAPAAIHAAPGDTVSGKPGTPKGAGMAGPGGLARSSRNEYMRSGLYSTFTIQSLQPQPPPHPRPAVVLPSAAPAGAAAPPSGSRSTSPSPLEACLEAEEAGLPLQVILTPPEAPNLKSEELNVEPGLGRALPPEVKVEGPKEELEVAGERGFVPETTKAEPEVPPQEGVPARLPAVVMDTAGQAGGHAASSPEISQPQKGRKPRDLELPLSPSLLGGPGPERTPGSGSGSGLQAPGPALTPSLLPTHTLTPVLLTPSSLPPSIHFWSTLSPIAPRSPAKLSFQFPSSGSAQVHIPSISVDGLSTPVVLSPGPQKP
Particulars: protein: recombinant; tags: N-terminal GST; dsDNA, one strand shown. In a few lines: as §1

In the next experiment the target is T3, GABPA (Homo sapiens, UniProt Q06546 1-454).
T3 sequence: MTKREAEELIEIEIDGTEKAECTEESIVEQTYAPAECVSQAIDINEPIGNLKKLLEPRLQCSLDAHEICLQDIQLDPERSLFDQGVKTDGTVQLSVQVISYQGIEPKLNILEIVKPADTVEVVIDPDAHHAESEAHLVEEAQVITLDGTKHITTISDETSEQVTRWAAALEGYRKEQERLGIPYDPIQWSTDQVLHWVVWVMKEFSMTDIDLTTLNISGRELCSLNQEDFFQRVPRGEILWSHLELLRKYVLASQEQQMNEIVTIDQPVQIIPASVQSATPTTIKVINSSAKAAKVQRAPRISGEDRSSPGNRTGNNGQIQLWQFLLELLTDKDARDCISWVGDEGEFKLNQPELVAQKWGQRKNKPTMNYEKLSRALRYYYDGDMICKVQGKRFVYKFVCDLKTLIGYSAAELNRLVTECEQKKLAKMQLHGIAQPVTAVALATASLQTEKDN
Particulars: protein: recombinant; tags: N-terminal GST; dsDNA, one strand shown. The method, boiled down:
as §1

The next experiment addresses T4, ERG (Homo sapiens, UniProt P11308 1-479).
T4 sequence: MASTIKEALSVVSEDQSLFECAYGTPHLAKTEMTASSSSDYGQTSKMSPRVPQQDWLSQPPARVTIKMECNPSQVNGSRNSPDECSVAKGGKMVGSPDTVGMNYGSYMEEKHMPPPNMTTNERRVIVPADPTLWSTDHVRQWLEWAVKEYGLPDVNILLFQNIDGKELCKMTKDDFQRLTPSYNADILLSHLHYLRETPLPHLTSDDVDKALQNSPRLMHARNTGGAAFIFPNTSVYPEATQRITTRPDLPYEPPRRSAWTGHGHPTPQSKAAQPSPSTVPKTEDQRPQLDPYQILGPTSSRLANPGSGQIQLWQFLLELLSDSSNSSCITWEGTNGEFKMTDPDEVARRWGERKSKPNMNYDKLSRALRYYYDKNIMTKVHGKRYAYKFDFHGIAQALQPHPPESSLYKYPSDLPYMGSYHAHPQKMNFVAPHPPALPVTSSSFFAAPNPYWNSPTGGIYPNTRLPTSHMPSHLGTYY
Particulars: protein: recombinant; tags: N-terminal GST; dsDNA, one strand shown. In a few lines:
as §1

The next experiment has as its target ELF1 (Homo sapiens, UniProt P32519 1-619). Particulars: protein: recombinant; tags: N-terminal GST; dsDNA, one strand shown. In a few lines:
as §1

The target in another experiment is T5, EHF (Homo sapiens, UniProt Q9NZC4 1-300).
T5 sequence: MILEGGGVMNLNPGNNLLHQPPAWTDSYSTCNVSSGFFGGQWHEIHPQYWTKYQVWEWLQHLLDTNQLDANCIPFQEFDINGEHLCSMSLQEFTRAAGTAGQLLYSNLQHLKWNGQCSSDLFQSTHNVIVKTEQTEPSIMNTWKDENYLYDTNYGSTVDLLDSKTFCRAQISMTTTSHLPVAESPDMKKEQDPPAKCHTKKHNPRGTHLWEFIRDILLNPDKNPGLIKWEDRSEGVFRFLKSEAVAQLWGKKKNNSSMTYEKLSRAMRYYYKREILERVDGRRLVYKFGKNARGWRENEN
Particulars: protein: recombinant; tags: N-terminal GST; dsDNA, one strand shown. In a few lines: as §1

The next experiment has as its target SPI1 (Homo sapiens, UniProt P17947 1-270). Particulars: protein: recombinant; tags: N-terminal GST; dsDNA, one strand shown. The method, boiled down: as §1
The target in a further experiment is SPIB (Homo sapiens, UniProt Q01892 1-262). Particulars: protein: recombinant; tags: N-terminal GST; dsDNA, one strand shown. The method, boiled down: as §1
A further experiment addresses T6, ELK3 (Homo sapiens, UniProt P41970 1-407).
T6 sequence: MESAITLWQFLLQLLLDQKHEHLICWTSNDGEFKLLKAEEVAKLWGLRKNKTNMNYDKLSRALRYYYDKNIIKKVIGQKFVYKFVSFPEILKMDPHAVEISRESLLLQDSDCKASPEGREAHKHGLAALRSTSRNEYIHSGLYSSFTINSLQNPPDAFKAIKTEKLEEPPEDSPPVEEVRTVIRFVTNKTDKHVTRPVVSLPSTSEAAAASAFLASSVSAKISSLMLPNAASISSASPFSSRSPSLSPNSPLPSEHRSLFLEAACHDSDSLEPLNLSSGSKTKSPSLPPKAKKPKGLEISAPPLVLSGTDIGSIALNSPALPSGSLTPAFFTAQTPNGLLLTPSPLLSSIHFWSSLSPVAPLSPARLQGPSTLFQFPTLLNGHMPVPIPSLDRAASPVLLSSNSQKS
Particulars: protein: recombinant; tags: N-terminal GST; dsDNA, one strand shown. The method, boiled down: as §1

The target of a further experiment is T7, FEV (Homo sapiens, UniProt Q99581 1-238).
T7 sequence: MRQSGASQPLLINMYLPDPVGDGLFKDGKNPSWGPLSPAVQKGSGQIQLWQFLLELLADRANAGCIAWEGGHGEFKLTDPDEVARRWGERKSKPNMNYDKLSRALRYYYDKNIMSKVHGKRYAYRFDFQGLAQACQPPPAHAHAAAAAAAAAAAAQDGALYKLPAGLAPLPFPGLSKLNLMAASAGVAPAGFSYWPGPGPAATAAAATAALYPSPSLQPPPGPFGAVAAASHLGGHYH
Particulars: protein: recombinant; tags: N-terminal GST; dsDNA, one strand shown. In a few lines: as §1

The target in another experiment is ETV5 (Homo sapiens, UniProt P41161 1-510). Particulars: protein: recombinant; tags: N-terminal GST; dsDNA, one strand shown. The method, boiled down: as §1
The target in the next experiment is HSF1 (Homo sapiens, UniProt Q00613 1-529). Particulars: protein: recombinant; tags: N-terminal GST; chain copies: 3; dsDNA, one strand shown. In a few lines:
as §1

In the next experiment the target is T8, SPIC (Homo sapiens, UniProt Q8N5J4 1-248).
T8 sequence: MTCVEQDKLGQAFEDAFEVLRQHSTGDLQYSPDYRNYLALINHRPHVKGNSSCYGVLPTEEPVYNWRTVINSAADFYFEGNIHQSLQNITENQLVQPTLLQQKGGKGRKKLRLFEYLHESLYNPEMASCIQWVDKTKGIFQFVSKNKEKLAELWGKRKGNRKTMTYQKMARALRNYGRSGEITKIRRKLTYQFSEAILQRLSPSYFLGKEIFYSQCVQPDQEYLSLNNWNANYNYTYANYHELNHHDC
Particulars: protein: recombinant; tags: N-terminal GST; dsDNA, one strand shown. The method, boiled down: as §1

In the next experiment the target is ELF4 (Homo sapiens, UniProt Q99607 1-663). Particulars: protein: recombinant; tags: N-terminal GST; dsDNA, one strand shown. The method, boiled down: as §1
In a further experiment the target is T9, ELK4 (Homo sapiens, UniProt P28324-2 1-405).
T9 sequence: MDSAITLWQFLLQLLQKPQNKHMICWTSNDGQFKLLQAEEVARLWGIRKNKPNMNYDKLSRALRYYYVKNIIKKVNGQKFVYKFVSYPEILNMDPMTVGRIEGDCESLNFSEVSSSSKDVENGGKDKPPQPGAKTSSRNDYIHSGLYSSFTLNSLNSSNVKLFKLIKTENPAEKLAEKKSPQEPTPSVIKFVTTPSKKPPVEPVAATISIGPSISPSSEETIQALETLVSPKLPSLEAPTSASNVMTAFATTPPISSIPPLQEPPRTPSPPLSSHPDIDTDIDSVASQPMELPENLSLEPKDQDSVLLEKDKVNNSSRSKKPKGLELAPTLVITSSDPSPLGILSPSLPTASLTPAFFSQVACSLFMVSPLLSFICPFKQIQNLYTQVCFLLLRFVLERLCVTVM
Particulars: protein: recombinant; tags: N-terminal GST; dsDNA, one strand shown. The method, boiled down: as §1

The next experiment addresses T10, ETV2 (Homo sapiens, UniProt O00321 1-342).
T10 sequence: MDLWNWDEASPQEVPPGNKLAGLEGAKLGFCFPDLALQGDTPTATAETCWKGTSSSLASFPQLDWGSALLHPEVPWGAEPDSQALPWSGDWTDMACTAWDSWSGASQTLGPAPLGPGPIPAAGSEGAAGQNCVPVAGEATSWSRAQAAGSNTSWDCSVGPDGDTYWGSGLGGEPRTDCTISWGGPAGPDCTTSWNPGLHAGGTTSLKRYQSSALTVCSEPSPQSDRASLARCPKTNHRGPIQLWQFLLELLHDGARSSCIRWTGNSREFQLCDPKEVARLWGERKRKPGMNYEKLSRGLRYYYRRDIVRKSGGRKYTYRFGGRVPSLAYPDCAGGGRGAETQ
Particulars: protein: recombinant; tags: N-terminal GST; dsDNA, one strand shown. In a few lines:
as §1

The target of the next experiment is T11, ELF3 (Homo sapiens, UniProt P78545 1-371).
T11 sequence: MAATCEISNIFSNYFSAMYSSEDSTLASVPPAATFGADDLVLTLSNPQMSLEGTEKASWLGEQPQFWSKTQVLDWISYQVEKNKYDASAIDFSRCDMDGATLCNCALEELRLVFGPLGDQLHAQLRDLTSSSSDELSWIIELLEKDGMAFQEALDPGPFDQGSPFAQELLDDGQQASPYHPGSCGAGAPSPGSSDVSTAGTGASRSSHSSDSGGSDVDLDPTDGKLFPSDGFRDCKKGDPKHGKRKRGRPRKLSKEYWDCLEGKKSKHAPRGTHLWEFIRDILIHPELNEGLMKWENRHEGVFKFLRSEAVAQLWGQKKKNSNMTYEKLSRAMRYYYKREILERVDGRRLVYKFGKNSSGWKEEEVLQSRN
Particulars: protein: recombinant; tags: N-terminal GST; dsDNA, one strand shown. In a few lines:
as §1

In a further experiment the target is CRX (Homo sapiens, UniProt O43186 1-299). Particulars: protein: recombinant; tags: N-terminal GST; dsDNA, one strand shown. In a few lines: as §1
The target of another experiment is ETV1 (Homo sapiens, UniProt P50549 1-477). Particulars: protein: recombinant; tags: N-terminal GST; dsDNA, one strand shown. The method, boiled down:
as §1

Chain of ELF1 (P32519 whole entry): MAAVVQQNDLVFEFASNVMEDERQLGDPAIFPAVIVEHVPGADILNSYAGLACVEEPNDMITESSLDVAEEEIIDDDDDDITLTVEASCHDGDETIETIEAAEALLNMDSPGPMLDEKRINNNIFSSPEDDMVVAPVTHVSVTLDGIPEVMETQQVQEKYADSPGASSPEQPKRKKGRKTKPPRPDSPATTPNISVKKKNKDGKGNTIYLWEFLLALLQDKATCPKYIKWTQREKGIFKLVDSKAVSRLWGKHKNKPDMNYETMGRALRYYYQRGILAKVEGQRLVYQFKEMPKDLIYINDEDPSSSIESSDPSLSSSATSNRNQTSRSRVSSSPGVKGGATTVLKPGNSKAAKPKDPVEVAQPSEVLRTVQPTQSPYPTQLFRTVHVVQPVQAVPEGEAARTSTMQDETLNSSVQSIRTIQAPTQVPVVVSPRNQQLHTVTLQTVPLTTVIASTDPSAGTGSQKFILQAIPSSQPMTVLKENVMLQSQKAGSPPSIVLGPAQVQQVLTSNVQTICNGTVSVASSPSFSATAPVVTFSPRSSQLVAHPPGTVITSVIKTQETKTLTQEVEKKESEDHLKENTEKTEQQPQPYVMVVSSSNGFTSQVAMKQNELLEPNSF
Chain of SPIB (Q01892 whole entry): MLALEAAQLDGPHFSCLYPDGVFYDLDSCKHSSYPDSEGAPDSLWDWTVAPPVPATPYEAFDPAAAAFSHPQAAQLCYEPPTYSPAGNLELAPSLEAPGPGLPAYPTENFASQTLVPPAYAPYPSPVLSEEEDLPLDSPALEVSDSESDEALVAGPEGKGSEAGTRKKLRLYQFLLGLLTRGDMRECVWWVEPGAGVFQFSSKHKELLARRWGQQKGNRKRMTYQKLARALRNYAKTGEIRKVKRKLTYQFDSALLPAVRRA
Chain of ETV5 (P41161 whole entry): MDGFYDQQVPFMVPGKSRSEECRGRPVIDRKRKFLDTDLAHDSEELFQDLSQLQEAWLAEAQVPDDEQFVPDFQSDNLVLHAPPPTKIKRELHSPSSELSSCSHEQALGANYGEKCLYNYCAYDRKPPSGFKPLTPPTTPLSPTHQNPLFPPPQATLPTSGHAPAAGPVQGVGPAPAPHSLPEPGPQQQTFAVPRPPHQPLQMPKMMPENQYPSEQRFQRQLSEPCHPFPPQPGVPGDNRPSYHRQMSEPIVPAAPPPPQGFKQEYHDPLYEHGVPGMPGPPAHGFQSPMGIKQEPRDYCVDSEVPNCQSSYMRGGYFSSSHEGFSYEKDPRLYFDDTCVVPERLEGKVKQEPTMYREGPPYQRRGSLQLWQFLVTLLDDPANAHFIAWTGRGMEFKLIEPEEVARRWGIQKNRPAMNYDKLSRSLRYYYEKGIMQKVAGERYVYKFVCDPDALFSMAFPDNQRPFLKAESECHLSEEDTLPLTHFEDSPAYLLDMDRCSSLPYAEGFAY
Chain of ETV1 (P50549 whole entry): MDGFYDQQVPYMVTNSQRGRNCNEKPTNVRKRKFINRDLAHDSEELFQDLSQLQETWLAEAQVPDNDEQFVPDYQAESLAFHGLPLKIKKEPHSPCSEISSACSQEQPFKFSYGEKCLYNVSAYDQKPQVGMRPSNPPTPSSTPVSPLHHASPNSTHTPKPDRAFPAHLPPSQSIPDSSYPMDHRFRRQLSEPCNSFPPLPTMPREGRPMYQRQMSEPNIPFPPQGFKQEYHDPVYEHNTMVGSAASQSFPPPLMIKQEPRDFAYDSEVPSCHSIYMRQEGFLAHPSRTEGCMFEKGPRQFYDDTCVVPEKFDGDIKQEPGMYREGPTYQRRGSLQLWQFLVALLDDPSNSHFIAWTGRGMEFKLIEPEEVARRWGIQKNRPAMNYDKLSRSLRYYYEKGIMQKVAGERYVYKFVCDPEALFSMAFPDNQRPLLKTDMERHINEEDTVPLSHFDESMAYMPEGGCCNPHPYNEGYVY
Chain of CRX (O43186 whole entry): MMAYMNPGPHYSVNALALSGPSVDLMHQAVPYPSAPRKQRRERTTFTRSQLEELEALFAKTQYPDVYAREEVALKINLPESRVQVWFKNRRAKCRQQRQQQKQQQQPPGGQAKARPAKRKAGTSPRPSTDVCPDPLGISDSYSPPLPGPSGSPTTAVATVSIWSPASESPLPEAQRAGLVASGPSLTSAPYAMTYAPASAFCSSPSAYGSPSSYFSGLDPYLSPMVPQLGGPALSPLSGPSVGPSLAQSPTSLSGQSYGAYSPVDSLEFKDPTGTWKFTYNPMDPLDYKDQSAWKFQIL
Chain of ELF4 (Q99607 whole entry): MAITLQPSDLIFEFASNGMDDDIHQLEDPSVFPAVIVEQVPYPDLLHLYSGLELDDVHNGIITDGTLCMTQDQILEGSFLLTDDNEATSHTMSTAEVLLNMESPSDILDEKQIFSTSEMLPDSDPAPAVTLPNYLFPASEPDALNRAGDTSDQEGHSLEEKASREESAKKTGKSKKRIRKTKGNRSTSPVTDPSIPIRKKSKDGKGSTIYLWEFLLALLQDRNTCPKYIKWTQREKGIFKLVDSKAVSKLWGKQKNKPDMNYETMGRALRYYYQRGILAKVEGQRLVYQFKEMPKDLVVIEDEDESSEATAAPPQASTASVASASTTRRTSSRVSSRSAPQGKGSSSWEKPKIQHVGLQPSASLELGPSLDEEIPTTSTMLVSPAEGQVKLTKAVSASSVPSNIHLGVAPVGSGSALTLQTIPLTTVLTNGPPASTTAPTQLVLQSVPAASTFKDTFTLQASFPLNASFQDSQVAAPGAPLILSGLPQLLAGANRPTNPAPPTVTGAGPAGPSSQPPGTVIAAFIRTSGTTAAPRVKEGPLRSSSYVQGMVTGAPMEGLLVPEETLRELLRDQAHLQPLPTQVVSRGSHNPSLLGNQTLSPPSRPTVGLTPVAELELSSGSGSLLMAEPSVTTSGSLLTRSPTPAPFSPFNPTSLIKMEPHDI
Chain of HSF1 (Q00613 whole entry): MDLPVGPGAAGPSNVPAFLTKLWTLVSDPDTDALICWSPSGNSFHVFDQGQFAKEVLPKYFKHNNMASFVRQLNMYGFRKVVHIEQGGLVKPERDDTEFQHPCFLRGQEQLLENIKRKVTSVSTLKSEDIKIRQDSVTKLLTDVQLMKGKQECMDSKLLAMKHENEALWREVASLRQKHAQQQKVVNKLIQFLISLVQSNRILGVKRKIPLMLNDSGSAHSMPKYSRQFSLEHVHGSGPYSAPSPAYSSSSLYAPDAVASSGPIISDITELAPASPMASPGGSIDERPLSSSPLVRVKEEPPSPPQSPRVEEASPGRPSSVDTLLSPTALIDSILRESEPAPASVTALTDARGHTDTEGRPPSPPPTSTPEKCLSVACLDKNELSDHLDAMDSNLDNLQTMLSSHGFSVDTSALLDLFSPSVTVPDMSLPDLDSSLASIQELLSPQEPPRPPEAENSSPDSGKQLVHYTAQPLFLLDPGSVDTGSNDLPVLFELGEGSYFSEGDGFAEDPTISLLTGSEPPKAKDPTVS

Take ACCCTC: the binding signal with FLI1 is 1.2 fold enrichment (6-mer frequency, TF over GST control); with ELK1, 1.27 fold enrichment (6-mer frequency, TF over GST control); with GABPA, 1.15 fold enrichment (6-mer frequency, TF over GST control); in the experiment with ERG, 1.1 fold enrichment (6-mer frequency, TF over GST control); with ELF1, 1.13 fold enrichment (6-mer frequency, TF over GST control); with EHF it was 1.1 fold enrichment (6-mer frequency, TF over GST control). The binding signal in the experiment with SPI1 was 1.12 fold enrichment (6-mer frequency, TF over GST control); with SPIB it was 1.14 fold enrichment (6-mer frequency, TF over GST control); with ELK3 it was 1.31 fold enrichment (6-mer frequency, TF over GST control); with FEV, 1.15 fold enrichment (6-mer frequency, TF over GST control); with ETV5, 1.2 fold enrichment (6-mer frequency, TF over GST control); in the experiment with HSF1, 1.11 fold enrichment (6-mer frequency, TF over GST control). The binding signal is 1.24 fold enrichment (6-mer frequency, TF over GST control) with SPIC; 1.25 fold enrichment (6-mer frequency, TF over GST control) with ELF4; 1.01 fold enrichment (6-mer frequency, TF over GST control) in the experiment with ELK4; 1.15 fold enrichment (6-mer frequency, TF over GST control) with ETV2; 1.12 fold enrichment (6-mer frequency, TF over GST control) with ELF3; 1.11 fold enrichment (6-mer frequency, TF over GST control) in the experiment with CRX. Besides, in the experiment with ETV1, the binding signal was 1.14 fold enrichment (6-mer frequency, TF over GST control).

These data come from PMC7862700, “An all-to-all approach to the identification of sequence-specific readers for epigenetic DNA modifications on cytosine”.
